# From the supplement of paper PMC9337992
# ± gives the standard deviation of the averaged measurements.
# What was measured:
# Assay in all cases: cell proliferation (confluence) relative to DMSO control; higher = less growth inhibition
# Settings in all cases: 5 uM; 6 d
# BT549 = system: BT549
# How it was run: (§1)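 Plates with 384 wells were seeded with triple-negative breast cancer cell lines at 500 cells per well, and epigenetic chemical probes in DMSO were added once the cells had attached, at a final 5 μM for 6 d. Imaging used an IncuCyte ZOOM with a ×10 objective in phase-contrast, and analysis used Incucyte 2016 software. With four replicate wells per compound, confluence was normalised to wells holding DMSO alone.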
# CAL120 = system: CAL120
# How it was run: as §1
# HCC1143 = system: HCC1143
# How it was run: as §1
# HCC1395 = system: HCC1395
# How it was run: as §1
# HCC153 = system: HCC153
# How it was run: as §1
# HCC1806 = system: HCC1806
# How it was run: as §1
# HCC38 = system: HCC38
# How it was run: as §1
# HCC70 = system: HCC70
# How it was run: as §1
# Hs578-T = system: Hs578-T
# How it was run: as §1
# MB157 = system: MB157
# How it was run: as §1
# SUM149-PT = system: SUM149-PT
# How it was run: as §1
# SUM159-PT = system: SUM159-PT
# How it was run: as §1
Structure (SMILES),cell proliferation (BT549) [%],cell proliferation (CAL120) [%],cell proliferation (HCC1143) [%],cell proliferation (HCC1395) [%],cell proliferation (HCC153) [%],cell proliferation (HCC1806) [%],cell proliferation (HCC38) [%],cell proliferation (HCC70) [%],cell proliferation (Hs578-T) [%],cell proliferation (MB157) [%],cell proliferation (SUM149-PT) [%],cell proliferation (SUM159-PT) [%]
COc1cc(C(=O)N2CC[C@@H](O)[C@@H](N)C2)cc2nc(-c3cc4ccccc4n3CC3CC3)n(C)c12,97.5 ± 1.7,97.9 ± 2.2,97.3 ± 1.2,99.953 ± 0.017,59.2 ± 12,79.3 ± 7.7,99.49 ± 0.46,88.1 ± 8,97.5 ± 1.4,90.8 ± 11,87.2 ± 9.1,99.994 ± 0.0032
c1ccc([C@@H]2C[C@H]2NC2CCNCC2)cc1,99.73 ± 0.11,90.8 ± 1.6,97.61 ± 0.58,99.99 ± 0.0084,86.3 ± 2.5,99.68 ± 0.28,99.69 ± 0.18,90.9 ± 5.3,96.3 ± 1.6,86.3 ± 7.8,64.1 ± 20,99.974 ± 0.029
O=C(O)CNC(=O)c1c(O)c2ccccc2n(Cc2ccccc2)c1=O,99.17 ± 0.41,88.7 ± 5.2,97.3 ± 1.9,99.51 ± 0.21,83.7 ± 4.2,98.07 ± 0.77,98.2 ± 1.1,98.48 ± 0.74,95 ± 1.8,95.4 ± 3.5,88 ± 5,99.986 ± 0.0083
